A selection: hits, their analogues and other compounds. The true share with any hit is near 2.1%.
KKLEB cytotox: cytotoxicity in KKLEB CF airway cells, primary screen, cytotoxicity control for CF NF-kB inhibitor project, cell-based, uHTS, fluorescence assay plates; KKLEB CF airway cells viability, ATPlite luminescence, overnight; stronger effect = lower value; cells stimulated with P. aeruginosa culture filtrate; 360,000 tested, 0.36% active; AID 602141, 2011; activity change (cytotoxicity), % at 5 µM;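 active = corrected activity change at or below -50% at 5 µM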
HIF-2a block: HIF-2a reporter inhibitors, primary screen, luminescence, 786-0 RCC cells; 786-0 RCC cells HIF-2a reporter, luciferase luminescence, overnight; inhibition, % at 18.8 µM; 360,000 tested, 0.72% active;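 active = inhibition of the luminescence signal of 40% or more relative to plate controls, in a single-dose primary screen at 18.75 µM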
CF NFkB block: inhibitors of PAF-induced NF-kB signaling, primary screen, cell-based, GFP fluorescence, uHTS. 360,000 tested, 0.86% active. inhibition, % at 5 µM. KKLEB NF-kB-GFP reporter, GFP fluorescence overnight;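 active = at least 50% inhibition at 5 µM, scaled per plate between neutral and stimulator controls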;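 note: PAF is a Pseudomonas aeruginosa culture filtrate used as stimulus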
PAX8 inh HTS: inhibitors of PAX8-driven TPO luciferase reporter, primary screen, RMG-I cells, single concentration; SteadyGlo, 24 h; 360,000 tested, 1.2% active; inhibition, % at 12.6 µM; AID 652154, 2013;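 active = mean replicate inhibition at least 60% with every replicate also reaching 60%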;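 note: luciferase light reporting Pax8 driven TPO promoter activity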
EWS-Fli inh: EWS/Fli-driven NR0B1 reporter inhibitors, primary screen, A673 cells, NR0B1 luciferase, luminescence, MLPCN library. viability-normalised. inhibition, % at 12.6 µM. 350,000 tested, 0.67% active;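 active = mean inhibition of at least 50% after viability correction, with every replicate also passing that limit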;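 note: firefly luciferase signal divided by Alamar Blue viability fluorescence both relative to DMSO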
Mdm2 MdmX conf: retested Mdm2-MdmX interaction blockers, confirmation, cell-based, luminescence, single concentration, set 2; shares compounds with HIF-2a block; SaOS-2 split-luciferase Mdm2/MdmX complementation; inhibition, % at 8 µM; 740 tested, 99% active; AID 504601, 2011;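 active = mean inhibition of the luminescence signal across two replicates at or above 26 percent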
HIF-2a inh conf: HIF-2a reporter inhibitor retest, confirmation, luminescence, 786-0 RCC cells; shares compounds with HIF-2a block; HIF-2a luciferase reporter luminescence, overnight; inhibition, % at 18.8 µM; 1,800 tested, 56% active;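 active = mean inhibition across four replicates of at least 40 percent at the single tested concentration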
HIF-1a counter: HIF-1a luciferase reporter signal reduction – MiaPaCa-2 cells, single concentration, counter-screen for HIF-2a inhibitor project, confirmation; 1,800 tested, 72% active; shares compounds with HIF-2a block; inhibition, % at 18.8 µM; MiaPaCa-2 HIF-1a luciferase reporter, desferoxamine, overnight; AID 651589, 2012;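 active = mean inhibition of the reporter signal across four replicates at the single tested dose of 50% or more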
Numbers stand for hits; - = inactive; ? = inconclusive; . = no result given.

SMILES | KKLEB cytotox | HIF-2a block | CF NFkB block | PAX8 inh HTS | EWS-Fli inh | HIF-2a inh conf | HIF-1a counter | others
Cc1c(Cl)sn(-c2ccc(Cl)cc2)c1=O | -90 | 48 | 79 | - | 65 | . | . | Mdm2 MdmX conf=102
Nc1nc2cc(S(=O)(=O)NC3=NCCCCC3)ccc2s1 | - | 41 | - | - | - | - | -
CCCC(=O)N1CC2(CCN(C)CC2)c2c(n(C)c3cc(OC)ccc23)[C@@H]1CO | . | . | . | . | - | . | .
CCc1ccc2nc(N(CCCN(C)C)C(=O)c3ccc(S(=O)(=O)N4CCc5ccccc5C4)cc3)sc2c1 | -98 | 68 | 67 | - | . | - | -
O=C(CCCc1ccccc1)Nc1cccc(C(=O)O)c1 | - | 55 | - | - | ? | 59 | -
CSC1=NC=C(C#N)C2=NC(c3c(Cl)cccc3Cl)NN12 (stereo not given) | - | 65 | - | . | . | - | -
Nc1c(N(CCC2=CCCCC2)C(=O)Cc2ccc(F)cc2)c(=O)[nH]c(=O)n1Cc1ccccc1 | - | - | - | - | - | . | .
Cc1ccc(C(=O)Nc2ccc3c(c2)OCCO3)c(C)c1 | - | 52 | - | 68 | 79 | 70 | -
CN1CCN(C(=O)C[C@@H]2C[C@H]3c4cc(NC(=O)CC5CC5)ccc4O[C@H]3[C@@H](CO)O2)CC1 | . | . | . | . | - | . | .
CC(C)C[C@H](NC(=O)c1nc[nH]c1C(=O)N1CCN(C(=O)OC(C)(C)C)CC1)C(=O)OC(C)(C)C | - | - | - | - | - | . | . | Mdm2 MdmX conf=99
C=C(C)CN(CC)c1nc(N)c2c(N)nc3c(c2c1C#N)CC(=O)N3C12CC3CC(CC(C3)C1)C2 | - | - | - | - | . | . | .
COc1ccc(Nc2cc(C)nc3ccc(OC)cc23)cc1 | - | 42 | - | - | - | - | 57
Cc1ccc(Nc2c(-c3ccccn3)nc3ccc(C)cn23)cc1 | - | - | - | - | - | . | . | Mdm2 MdmX conf=86
O=C1Nc2ccccc2/C1=C/C(=O)c1cccs1 | - | 54 | - | . | . | - | -
COc1ccc(/C=C2/SC(=S)N(CCCC(=O)Nc3ccc(O)cc3)C2=O)cc1 | - | - | - | - | - | . | . | Mdm2 MdmX conf=102
C[C@@H]1CN([C@@H](C)CO)C(=O)c2cc(NS(=O)(=O)c3ccc(Cl)cc3)ccc2O[C@@H](C)CCCCO[C@H]1CN(C)S(=O)(=O)c1cccs1 | . | . | . | - | - | . | .
C[C@@H]1CN([C@@H](C)CO)C(=O)c2cccc(NS(=O)(=O)c3ccc(Cl)cc3)c2O[C@H]1CN(C)Cc1ccc(C(=O)O)cc1 | . | . | . | . | - | . | .
C[C@@H]1CCCCO[C@@H](CN(C)S(=O)(=O)c2ccc(Cl)cc2)[C@H](C)CN([C@H](C)CO)C(=O)c2cc(N(C)C)ccc2O1 | . | . | . | - | - | . | .
COc1ccc(NC(=O)Nc2ccc3c(c2)C(=O)N([C@H](C)CO)C[C@@H](C)[C@@H](CN(C)Cc2ccc(C(F)(F)F)cc2)OCCCC[C@@H](C)O3)cc1 | . | . | . | - | - | . | .
O=C(Nc1ccc2c(c1)[C@H]1C[C@H](CC(=O)N3CCCCC3)O[C@H](CO)[C@H]1O2)c1ccc2c(c1)OCO2 | . | . | . | - | - | . | .
O=C(/C=C/c1ccc(Cl)cc1Cl)N1CCN(c2ccc([N+](=O)[O-])c(N3CCOCC3)c2)CC1 | - | - | - | - | . | . | .
COc1ccc2nc(C)cc(N/N=C/c3ccc(F)cc3)c2c1 | -77 | 87 | - | - | 71 | . | . | Mdm2 MdmX conf=103
CCN(CC)Cc1c(O)ccc2c1O/C(=C\C=C\c1ccccc1)C2=O | - | 66 | - | - | 77 | . | . | Mdm2 MdmX conf=-
Cc1ccc(C(=O)N/C(=C\c2ccc(-c3ccc(Cl)cc3)o2)C(=O)NCCCN(C)C)cc1 | - | - | - | - | - | . | . | Mdm2 MdmX conf=103
O=C(O)c1cc(S(=O)(=O)Nc2ccc3c(c2)OCCO3)c(Cl)cc1Cl | - | 42 | - | - | - | 54 | 71
CN1CCN(C(=O)C[C@H]2CC[C@H]3[C@@H](COC[C@H](O)CN3Cc3cccc(F)c3)O2)CC1 | . | . | . | - | - | . | .
